PubChem BioAssay (NCI)
The panel holds about 83,000 compounds, 20% with a hit somewhere; the sample as a whole holds those more often.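 In brief: 96-well plates, 48 h treatment, single concentration, percent growth endpoint.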 A number with no mark means an inactive call. Activity calls are given as the source filed them. The calls were made as follows: active = growth percent below 10; inactive = the rest.

These compounds were tested on HOP-62 NSCLC (assay: NCI-60 one-dose screen, 48 h (100 = growth as untreated, 0 = no growth, -100 = all killed)). Conditions: 10 µM.

| SMILES | growth |
| --- | --- |
| Cc1cc(O)c(C2=NN(c3ccc(S(N)(=O)=O)cc3)C(c3ccc(N(C)C)cc3)C2)c(C)c1Cl (stereo not drawn) | 107% |
| C=CCNC(=S)NN | 81.2% |
| O=C(Nc1ccc(OS(=O)(=O)Cc2ccccc2)cc1)C12CC3CC(CC(C3)C1)C2 | 79.3% |
| Cc1cc(C(C)(C)CC(C)(C)C)ccc1OCCOCC[N+](C)(C)Cc1ccccc1 | -83.5% (active) |
| Oc1cc(O)c(Br)cc1Br | 105% |
| C/C(=N/NC(=O)c1sc(=S)n(C)c1N)c1cc2cc(Cl)ccc2o1 | 96.5% |
| CCOC(=O)CSC(=S)SCC(=O)OCC | 105% |
| Cc1c(C(=O)N[C@H](CO)Cc2ccccc2)[nH]c2ccc(Cl)cc2c1=O | 100% |
| Cc1ccc2c(c1)-c1cc(C)nn1-c1ccc(C#N)cc1O2 | 51.6% |
| CCOC(=O)c1cc(-c2ccccc2)nc(N)n1 | 96.1% |
| COc1cccc2c1O/C(=C\c1ccc([N+](=O)[O-])s1)C2=O | 92.4% |
| CCN(CC)CC(O)CNc1ccnc2cc(Cl)c(Cl)cc12 (stereo not drawn) | 88.9% |
| N#C/C(=C\N1C(=O)/C(=C/c2cccc([N+](=O)[O-])c2)SC1=S)c1nc2ccccc2s1 | 73.1% |
| COc1cc(/C=C/C(=O)c2cc(-c3ccccc3)ccc2O)cc(OC)c1OC | 83.8% |
| Cc1cccc2c(Nc3ccc(NS(C)(=O)=O)cc3)c3ccc([N+](=O)[O-])cc3nc12 | 14% |
| COc1ccc(/C=C2\SC(=S)N(CCCN3CCOCC3)C2=O)c(OC)c1 | 125% |
| Oc1ccc(/C=N\Nc2ccccn2)c(O)c1 | 2.96% (active) |
| O=C(NCCCl)c1cc(Cl)cc(Cl)c1 | 109% |
| O=S(=O)(NCCO)c1ccc(OCCOc2ccc(S(=O)(=O)NCCO)cc2)cc1 | 90.7% |
| CCCCCCCCCCCCc1ccc(C(=O)/C=C/C(=O)O)cc1 | 93% |
| CCOC(=O)/C(C#N)=C(/C)C1CC1 | 98.5% |
| O=C1CC(c2cccc(-c3cccnc3)c2)=Nc2ccc(Br)cc2N1 | 19.7% |
| COc1cc(NS(C)(=O)=O)ccc1Nc1c2ccc(Cl)cc2nc2c(OC)cccc12 | -14.3% (active) |
